Data: the supplement of paper PMC6555819

Assays:
Test in all cases: PBM binding z-score (relative to random genomic background probes); higher = stronger binding; sequences stand for … in GC…GCGATTGACAGCGTAGAATGAAGG
[1] = test system: PPARg:RXRa DBDmut IVT, anti-RXR (DBD mutation: RXRa K156A/R161A, NR concentration 270 nM, RXRa partner concentration 90 nM)
Method in brief: (§1)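 Ligand-free nuclear receptor dimers were applied to custom Agilent 4×180K protein-binding microarrays whose double-stranded probes carried direct-repeat seeds, single-nucleotide variants, half-site ablations and random human genomic background sequences in 34-nt variable regions. Incubation lasted 1 h. Binding z-scores were computed against the random background probes from regression-normalized fluorescence.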

[2] = test system: PPARg:RXRa IVT, anti-PPARg (NR concentration 270 nM, RXRa partner concentration 90 nM)
Method in brief: as §1

[3] = test system: PPARg DBDmut:RXRa IVT, anti-PPARg (DBD mutation: PPARg1 K132A/R137A, NR concentration 270 nM, RXRa partner concentration 90 nM)
Method in brief: as §1

[4] = test system: PPARg DBDmut IVT, anti-PPARg (DBD mutation: PPARg1 K132A/R137A, NR concentration 270 nM)
Method in brief: as §1

[5] = test system: PPARg homodimer (NR concentration 180 nM)
Method in brief: as §1

[6] = test system: PXR:RXRa (NR concentration 270 nM, RXRa partner concentration 90 nM)
Method in brief: as §1

[7] = test system: PXR homodimer (NR concentration 270 nM)
Method in brief: as §1

[8] = test system: RARa:RXR (NR concentration 270 nM, RXRa partner concentration 90 nM)
Method in brief: as §1

[9] = test system: RARa homodimer (NR concentration 270 nM)
Method in brief: as §1

[10] = test system: RARb:RXRa (NR concentration 270 nM, RXRa partner concentration 90 nM)
Method in brief: as §1

[11] = test system: RARb homodimer (NR concentration 270 nM)
Method in brief: as §1

[12] = test system: RARg:RXRa (NR concentration 270 nM, RXRa partner concentration 90 nM)
Method in brief: as §1

[13] = test system: RARg homodimer (NR concentration 270 nM)
Method in brief: as §1

[14] = test system: RXRa DBDmut IVT, anti-RXR (DBD mutation: RXRa K156A/R161A, NR concentration 90 nM)
Method in brief: as §1

[15] = test system: RXRa homodimer (NR concentration 180 nM)
Method in brief: as §1

[16] = test system: THRa:RXRa (NR concentration 90 nM, RXRa partner concentration 90 nM)
Method in brief: as §1

[17] = test system: THRa homodimer (NR concentration 90 nM)
Method in brief: as §1

[18] = test system: VDR homodimer (NR concentration 270 nM)
Method in brief: as §1

Sequence	PBM binding z-score [1]	PBM binding z-score [2]	PBM binding z-score [3]	PBM binding z-score [4]	PBM binding z-score [5]	PBM binding z-score [6]	PBM binding z-score [7]	PBM binding z-score [8]	PBM binding z-score [9]	PBM binding z-score [10]	PBM binding z-score [11]	PBM binding z-score [12]	PBM binding z-score [13]	PBM binding z-score [14]	PBM binding z-score [15]	PBM binding z-score [16]	PBM binding z-score [17]	PBM binding z-score [18]
ATACCAAGGTGATCGTGAGGTCATTGATACTAAC	0.662	2.58	0.666	0.349	2.35	5.39	4.33	4.55	0.789	3.25	4.17	4.94	3.31	1.63	3.99	4.6	4.6	4.77
TGACTGAGGTTATAAGATCAGGGAACGTTGCAAA	-0.568	0.535	-0.045	-0.27	0.479	0.649	-0.0741	1.25	-0.694	1.15	0.146	1.59	0.985	0.64	1.87	1.58	-0.016	0.435
ATCTCTAGGTAAGACTCAGTTCAGCGAAGAACGC	1.67	1.01	0.389	0.673	0.96	0.943	1.37	0.477	1.01	0.277	0.706	0.274	0.294	0.439	0.4	0.927	0.802	1.48
TTACCAAGGAGAAAGGTCGTTGATGCACGCCTTG	0.0947	0.908	0.246	0.131	0.653	1.82	-0.00641	2.12	-0.114	1.5	1.55	1.43	0.929	0.362	2.29	1.48	-0.13	1.17
CTACCAAGGTGAACAAGGCCGTTGATTACTATTC	2.3	2.16	0.257	-0.28	0.346	0.327	0.451	0.868	-0.304	1.59	0.956	0.749	0.894	0.53	0.695	2.18	1.08	0.0898
GCTGCTAGGTCAACTGATGGTCGGCTAAAGCTCG	4.58	4.01	0.404	-0.469	0.839	1.4	-0.734	2.31	-0.561	4.45	3.67	4.74	5.56	1.82	2.91	3.09	0.97	0.148
GCGACTGGGGCAAAGCAGGTTACCATGAGGTTGG	4.46	3.79	-0.666	-1.4	0.0533	0.378	-0.61	0.383	-0.939	0.981	1.2	0.634	0.674	-0.402	0.455	2.99	-0.00664	-0.385
TCTAGTTGGTCACGGAGGTCGCACACGACGGGTA	2.12	2.88	0.487	0.825	1.19	1.79	-0.0843	1.63	0.349	2.47	2.48	2.11	2.3	0.614	2.16	1.91	0.625	1.18
ATCGAAAGGTCGTGTGGTGAGTATACAGAAAGGC	0.568	1.69	2.41	1.23	2.3	3.25	0.999	3.74	1.51	3.6	2.97	4.21	3.83	2.19	4.59	2.39	0.842	2.03
TCGAATAGGTTACCAATGGGGCATTCAGCTTTCT	2.41	1.12	0.24	-0.411	0.402	0.725	0.0437	0.908	0.281	1.57	1.21	2.11	0.782	1.09	1.39	0.655	-0.381	-0.151
GCTTGTTGATCAAGGTTAAGAAAGACTAAGCTAA	0.197	0.134	0.234	-0.0505	-0.0187	0.387	-0.694	0.658	0.254	0.66	0.2	0.237	0.0786	0.0866	0.387	1.23	-0.213	-0.369
CCTACTGGGGCATTCAGAGGTCATTGATCATATG	4.5	5.15	0.018	0.266	2.6	5.08	2.1	4.67	0.372	3.45	4.07	5.17	3.71	0.683	3.72	3.43	1.19	3.38
CCGACTGGCGCAAAGGTTACCATACTCAGTACGA	0.771	2.5	-1.09	-0.747	0.747	1.7	-0.233	2.04	-0.0622	1.75	1.81	1.62	0.821	0.55	2.11	1.35	-0.0334	-0.00484
CTCGAAAGGTCGTGCCCAGGTGAGTATACCAAAC	0.771	1.91	0.249	0.285	2.38	3.17	0.0798	4.63	0.0863	3.91	2.89	5.31	3.78	1.72	5.09	3.87	0.947	1.31
TATACAGGGTCAAAGGCAAGAGTACGAATGTCGA	2.4	4.77	3.32	1.87	2.27	3.86	1.15	5.3	1.42	4.43	3.28	5.58	5.01	3.09	6.4	3.48	1.05	3.39
